Screening results from PubChem.
S2 tox: viability counter-screen for ATXN expression inhibitors. S2 cells (HEK-293 line with an ATXN2-luciferase reporter) viability, CellTiter-Fluor protease fluorescence, 24 h. Potency, µM (highest dose often 56.7 µM), actives largely listed as cytotoxic. 0.49% of 400,000 active; note: nearly all actives have a fitted effect of over 40% in size
DT40 TDP1 CPT: DT40-hTDP1 cell growth loss with CPT. chicken DT40 Tdp1-/-;hTDP1 cells + 20 nM CPT, ATP luminescence, 48 h. Potency, µM (doses to about 46.2 µM), inactives show at the highest dose activity change, negative = growth inhibition, most hits filed as inhibitors. 12% of 420,000 active; note: % is set by controls: 0 for no effect and ±100 for the full control effect; nearly all actives have a fitted effect of over 55% in size
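Cell growth measured by CellTiter-Glo luminescence after a minimum 48 h, 37 C compound exposure with 20 nM CPT in Tdp1-knockout DT40 cells stably expressing hTDP1, seeded 400/well; qHTS titration format.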
TGFb SMAD3 inh: blocks TGF-b signaling. HepG2 CAGA-GFP TGF-b/SMAD3 reporter, GFP fluorescence, 18 h; TGF-beta stimulated, 500 pg/mL final. Potency, µM (series often up to 46.1 µM), for the others: at the highest dose activity, negative = inhibition, hits mostly inhibitors. 1.2% of 410,000 active. AID 588855; note: % is set by controls: 0 for no effect and ±100 for the full control effect; nearly all actives have a fitted effect of over 65% in size
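Inhibition of TGF-beta-driven CAGA-GFP reporter expression in HEPG2 cells is measured by cellular GFP fluorescence after 18 h stimulation with 500 pg/mL recombinant TGF-beta in 1% FBS medium at 37 degrees C.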
HepG2 tox: HepG2 cytotoxicity, counter-screen for TGF-b inhibitors | Potency, µM (highest dose often 46.1 µM), for inactives: top-dose activity change, negative = cytotoxicity, actives largely listed as cytotoxic | HepG2 CAGA-GFP viability, ATP luminescence, 18 h | 0.76% of 410,000 active
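HepG2 CAGA-GFP cells (1000/well, DMEM with 1% FBS) received compound, then TGF-beta at 500 pg/mL final, and were incubated 18 hours at 37 degrees C. Viability was read by CellTiter-Glo luminescence. Media-only wells were set as complete cell-killing and DMSO as no toxicity.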
DT40 TDP1 no CPT: qHTS for Inhibitors of human tyrosyl-DNA phosphodiesterase 1 (TDP1): qHTS in cells in absence of CPT; DT40 Tdp1-/- hTDP1 cells, no CPT, ATP luminescence, 48 h; Potency, µM (doses to about 46.2 µM), without a hit: top-dose activity change, negative = growth inhibition, hits mostly inhibitors; 15% of 420,000 active; AID 686978, 2013; note: % is set by controls: 0 for no effect and ±100 for the full control effect; nearly all actives have a fitted effect of over 55% in size
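DT40 Tdp1-/-;hTDP1 cells, no CPT (DMSO vehicle only), 400 cells/well; compounds pin-transferred; ≥48 hr, 37 °C; CellTiter-Glo 30 min RT dark, luminescence read.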
ATXN2 expr inh: reduces ATXN2 reporter expression in HEK-293 cells. 0.72% of 360,000 active. HEK-293 ATXN2-luciferase reporter, luminescence, 24 h. Potency, µM (doses to about 57 µM), without a hit: at the top dose activity change, negative = inhibition, hits mostly inhibitors; note: % is set by controls: 0 for no effect and ±100 for the full control effect; nearly all actives have a fitted effect of over 55% in size
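qHTS (up to 57 uM final) was run with 24 h compound exposure of reporter cells at 37 °C. Each well was multiplexed: SteadyGlo luminescence measured ATXN2-luciferase expression after a fluorogenic Gly-Phe-AFC viability readout (25 uM final).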
* = called active by the depositor; i = inactive; u = inconclusive; x = not tested or not shown; [ ] = dose if it differs, or a comment. Only some compounds are listed: those with a hit (about 17% of all), similar ones and a draw of the others. Calls come from the whole dose curve; as a rule, active = well fitted curve in the direction sought with a large enough effect; inconclusive = small, poorly fitted or top-dose-only effect, or another doubt; inactive = no such curve, though single readings can be large; an effect the other way counts as inactive or inconclusive. Potency is the fitted concentration of half-maximal effect.

SMILES | S2 tox | DT40 TDP1 CPT | TGFb SMAD3 inh | HepG2 tox | DT40 TDP1 no CPT | ATXN2 expr inh
N#Cc1c[nH]n2c(NC3CCCC3)c(-c3ccc(Cl)cc3)nc12 | i | u | u | -44.4% | 16.4µM* | 16.9%
CCn1cc(CCC(=O)NCc2cccc(OC)c2OC)c2ccccc21 | i | 18.4µM* | u | -2.2% | 16.4µM* | -11.0%
CCCN1CCC(C(=O)NC(c2ccc(Cl)cc2)c2ccsc2)CC1 (centres undefined) | i | u | -2.5% | -37.1% | 2.91µM* | -21.6%
COc1cccc(OC)c1CN1CCCC(C(=O)c2ccccc2SC)C1 (centres undefined) | u | 16.4µM* | u | -23.7% | 20.6µM* | -34.3%
CC(C)(C)C(=O)Nc1ccc(Cc2ccncc2)cc1 | i | -3.5% | -1.7% | -7.6% | -29.0% | 2.2%
Cc1cc(C)c2nc(NNC(=O)c3ccc(S(=O)(=O)N4CCc5ccccc5C4)cc3)sc2c1 | i | 5.17µM* | u | -40.2% | 4.61µM* | u
O=C(NCc1ccccc1CN1CCCC1)c1ccc(S(=O)(=O)Nc2ccccc2)cc1 | i | 20.6µM* | -14.4% | -31.4% | 13µM* | x
COc1ccc(CN2CCN(Cc3ccc4cc(F)ccc4n3)CC2CCO)c(C)c1C (centres undefined) | i | 16.4µM* | u | -32.5% | u | -26.9%
O=S(=O)(c1c(F)cccc1F)N1CCN(C(=S)NCc2ccc3c(c2)OCO3)CC1 | i | u | 1.3% | -10.6% | u | -14.2%
CCOc1ccc(CNC(=O)c2cnc3sc(N4CCC(C)CC4)nn3c2=O)cc1OC | i | u | -0.2% | 3.3% | 0.5% | 6.3%
Cc1ccc(NC(=O)c2ccc(CSc3ccccn3)cc2)cc1 | i | u | -12.0% | -27.3% | 23.1µM* | 27.1%
O=C(c1ccccc1)c1ccc(N2CCOCC2)c(NC(=O)c2ccco2)c1 | i | u | -2.4% | -33.8% | 20.6µM* | 13.8%
Cc1cccc(C)c1NC(=O)C(c1ccccc1)N1CCN(C/C=C/c2ccccc2)CC1 (centres undefined) | u | 18.4µM* | u | -32.3% | u | -10.1%
O=C(c1cccs1)N1CCCC(c2ccccc2)C1 (centres undefined) | i | -0.1% | 16.9% | -20.4% | 18.4µM* | 6.1%
COc1ccc(-c2sc(Nc3ccccc3)n[n+]2C)c(C)c1C | i | 20.6µM* | 1.9% | -20.6% | 20.6µM* | -5.4%
Clc1cccc(Cc2c(-c3cccc(Cl)c3)nc3c4ccccc4ccn23)c1 | i | u | x | x | 16.4µM* | 13.6%
CCOC(=O)c1c(NC(=O)COC(=O)c2ccccc2NC)sc(C(=O)N(C)C)c1C | u | u | u | -7.6% | u | 31.6µM*
O=C1/C(=C/c2ccccc2)SC(=S)N1CCCC(=O)N1CCCCC1CCO (centres undefined) | i | u | u | -58.4% | u | -32.4%
CC(C)NC(=O)c1ccc(CSCc2ccccc2Cl)o1 | i | u | -16.2% | -5.0% | u | -14.0%
COc1cc(NC(=O)CCc2c(C)noc2C)c(Cl)cc1C(=O)O | u | -8.8% | 1.6% | -1.5% | -0.4% | -2.5%
Cc1nn(Cc2ccc([N+](=O)[O-])cc2)c(=O)n1N(C)c1ncc(C(F)(F)F)cc1Cl | i | u | -4.1% | -6.4% | 11.2µM* | -16.2%
C[C@@H](NCCCn1cnc2c(OCc3ccccc3)ncnc21)c1cccc2ccccc12 | u | u | u | 14.1µM* | 16.4µM* | u
CCOC(=O)C(c1ccccc1)C(Nc1ccc(F)cc1)c1ccccn1 (centres undefined) | i | u | -22.2% | 0.6% | 18.4µM* | x
C[C@H](c1ccccc1)N1C[C@H](COCc2ccccc2)Oc2cc(N3CCC[C@H]3C(N)=O)ccc2S1(=O)=O | u | u | x | x | 16.4µM* | -8.5%
CCO[C@@H]1OC(C(=O)N2CCCCCCC2)=C[C@H](c2csc3ccccc23)[C@H]1CCCO | i | 20.6µM* | -19.8% | -20.3% | 23.1µM* | 4.5%
SMILES | S2 tox | DT40 TDP1 CPT | TGFb SMAD3 inh | HepG2 tox | DT40 TDP1 no CPT | ATXN2 expr inh
COc1cc2oc(=O)cc(-c3ccc(-c4ccc(C(F)(F)F)cc4)cc3)c2c(OC)c1OC | i | u | 2.8% | 2.3% | u | 3.5%
O=C(NNC(=S)NC(=O)c1cccs1)c1ccc(O)cc1 | i | 23.1µM* | 0.5% | 2.2% | u | 5.5%
CCOC(=O)N1CCN(C(=O)CN(Cc2ccc(Cl)cc2)S(C)(=O)=O)CC1 | i | 4.9% | -8.7% | -0.6% | 3.1% | -3.6%
CNC(=O)C(=O)Nc1cc2c3c(c1)CCC(=O)N3CCC2 | x | 17.1% | 29.0% | 4.2% | 0.4% | x
Cc1ccc(OCC(=O)N/N=C\c2c(C)[nH]n(-c3ccccc3)c2=O)c([N+](=O)[O-])c1 | i | 3.66µM* | u | -7.3% | 4.11µM* | x
CC(=O)N(CCc1ccccc1)Cc1cc2ccc(C)c(C)c2[nH]c1=O | i | -19.6% | -23.0% | 17.7% | -19.0% | -6.6%
Cn1c(-c2ccc3ccccc3n2)nc2cnccc21 | i | 18.4µM* | u | 2.6% | 14.6µM* | 40.4%
CCN(CC(=O)Nc1c(C(=O)OC)[nH]c2ccc(Cl)cc12)c1ccc2c(c1)OCO2 | i | u | u | -1.3% | 25.9µM* | -17.4%
Cc1nnsc1C(=O)Oc1ccccc1Cl | i | 15.6% | 1.8% | 4.2% | -17.9% | 10.8%
CSc1ccc(NC(=O)Nc2cccn(Cc3ccccc3F)c2=O)cc1 | u | u | u | -2.7% | 25.9µM* | x
Nc1sc(-c2ccccc2)n[n+]1Cc1cccc2cccnc12 | u | u | u | -126.7% | 23.1µM* | x
Cc1nn(-c2ccccc2)c2nc(N)c(C#N)c(-c3ccc(F)cc3)c12 | i | 18.4µM* | -7.3% | -22.4% | 25.9µM* | -16.5%
O=C(NCCC1=CCCCC1)C(=O)NCC(c1ccco1)N1CCN(c2ccccc2)CC1 (centres undefined) | u | 11.6µM* | 7.3% | 17.8% | 9.2µM* | 0.0%
CCc1ccc(C(=O)COC(=O)C(NC(=O)C2CCC(C)CC2)C(C)C)cc1 (centres undefined) | i | -18.7% | -9.0% | -16.3% | u | 2.8%
CC(=O)Nc1ccccc1-c1nc(CNC(=O)c2ccc(F)c(F)c2)c(C)o1 | i | -6.2% | x | x | -10.6% | x
CC(C)c1nnc(NC(=O)CCS(=O)(=O)c2nc(-c3cccs3)cc(C(F)(F)F)n2)s1 | u | 2.91µM* | 14.1µM* | -94.8% | 4.11µM* | -7.3%
CC(C)(C)SCCNS(=O)(=O)c1ccc(F)cc1 | i | -25.0% | -25.1% | -21.1% | u | 0.3%
Cc1c(/C=N\NC(=O)C2COc3ccc(C(C)(C)C)cc3O2)c2ccccc2n1C (centres undefined) | i | u | u | -10.7% | u | 8.5%
